The values below come from PubChem BioAssay (NCATS).

A short description of experiment [1]: Primary qHTS for inhibitors of nuclear receptor binding SET domain protein 2 (NSD2) in an RCH-ACV wild type WT cells (2C) (AID 1645877; also: nearly all actives have a fitted effect of over 70% in size; also: potency is read from the fitted curve at half-maximal effect; as to activity change, negative = cell killing: % is scaled to controls: 0 for no effect and ±100 for the full control effect). (In general: qHTS replaces the single test concentration by a dilution series.)
The target of experiment [2] is Glutathione peroxidase 1 (Homo sapiens) (UniProt P07203). The experiment in a line: Primary qHTS Assay for Inhibitors of Recombinant Selenoprotein Glutathione Peroxidase 1 (GPX1) (AID 1845191). Also: nearly all actives have a fitted effect of over 65% in size. As to activity, negative = inhibition: % is scaled to controls: 0 for no effect and ±100 for the full control effect. The method in brief:
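GR-coupled readout: NADPH consumption tracked by fluorescence, ex 340/em 450 nm, at t=0 and after 15 min at RT. Final mix 10 nM GPX1, 1 mM GSH, 0.5 mM CHP, 0.5 mM NADPH, 100 nM GR, 0.01% BSA, following 30 min enzyme–compound preincubation.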

For experiment [3], the target named is Phospholipid hydroperoxide glutathione peroxidase GPX4 (Homo sapiens) (UniProt P36969). The experiment in a line: Primary qHTS Assay for Inhibitors of Recombinant Selenoprotein Glutathione Peroxidase 4 (GPX4) (AID 1845192). Also: nearly all actives have a fitted effect of over 65% in size. As to activity change, negative = inhibition: series mostly up to about 50 µM; % is scaled to controls: 0 for no effect and ±100 for the full control effect. Put shortly:
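Steps: GPX4 plus compound, 30 min RT; add GR/GSH/NADPH master mix; start with cumene hydroperoxide; read 340/450 nm fluorescence at 0 and 15 min. Finals were 200 nM GPX4, 1 mM GSH, 0.5 mM CHP, 0.5 mM NADPH, 100 nM GR.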

Experiment [4] deals with Luciferin 4-monooxygenase (Photinus pyralis) (UniProt P08659). Description: Primary firefly luciferase (FLuc) qHTS assay for identification of artifact compounds. (AID 1845220). Also: nearly all actives have a fitted effect of over 60% in size.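 As to activity change, negative = inhibition: series mostly up to about 54 µM; plate controls were DMSO vehicle for no effect and no enzyme for full effect.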 The method in brief: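 Titrated compounds were incubated 15 min at RT, protected from light, with luciferin and ATP at 10 uM; reaction started with 10 nM FLuc, luminescence imaged at 5 min, and concentration-response fitted by Hill equation.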

The nature of experiment [5]: Primary fluorescence-based thiol-reactive (MSTI) qHTS assay for identification of artifact compounds. (AID 1845221). Also: nearly all actives have a fitted effect of over 65% in size. Also: potency is read from the fitted curve at half-maximal effect.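 As to activity change, negative = thiol reactive: series mostly up to about 54 µM; thiol-reactive compounds lower the probe fluorescence signal.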 The method in brief: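 Reactivity toward the thiol probe MSTI (4 uM) is scored by fluorescence at Ex/Em 525/598 nm after 1 h at room temperature. Acetyl-MSTI and MSTI define the activity scale.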
Experiment [6] relates to Nanoluciferase (engineered Oplophorus gracilirostris luciferase). Description: Primary Nanoluciferase (NLuc) qHTS assay for identification of artifact compounds. (AID 1845222).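 Also: NLuc secreted into diluted conditioned medium of S16 cells; series mostly up to about 54 µM; 0% = DMSO and -100% = no enzyme.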 The method in brief:
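qHTS format, against NLuc in S16 cell-conditioned medium. Nano-Glo substrate 1:100 was added after 15 min at room temperature. Luminescence was taken after a further 5 min.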

A number with no mark means an inactive call. Inconclusive results are not listed. Active and inactive are the calls of the source. Calls follow the shape of the dose curve; as a rule, active = well fitted curve in the direction sought with a large enough effect; inconclusive = small, poorly fitted or top-dose-only effect, or another doubt; inactive = no such curve, though single readings can be large; an effect the other way counts as inactive or inconclusive.

Chain of Phospholipid hydroperoxide glutathione peroxidase GPX4 (Homo sapiens) (P36969 whole entry, looked up): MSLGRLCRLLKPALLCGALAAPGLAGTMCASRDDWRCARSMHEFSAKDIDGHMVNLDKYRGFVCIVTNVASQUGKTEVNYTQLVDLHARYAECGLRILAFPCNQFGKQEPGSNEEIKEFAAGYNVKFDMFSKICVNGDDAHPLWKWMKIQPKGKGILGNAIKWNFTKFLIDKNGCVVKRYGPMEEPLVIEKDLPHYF
Chain of Glutathione peroxidase 1 (Homo sapiens) (P07203 whole entry, looked up): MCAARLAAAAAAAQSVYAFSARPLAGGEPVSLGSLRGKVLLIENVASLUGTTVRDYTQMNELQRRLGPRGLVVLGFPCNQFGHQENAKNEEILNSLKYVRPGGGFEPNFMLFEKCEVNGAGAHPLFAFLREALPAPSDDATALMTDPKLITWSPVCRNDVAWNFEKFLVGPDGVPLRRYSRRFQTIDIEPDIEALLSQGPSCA

As for `COc1ccc(CCC(=O)c2c(O)cc(O)cc2O[C@@H]2O[C@H](CO)[C@@H](O)[C@H](O)[C@H]2O)cc1`, the Potency in experiment [1] is 8930 nM (active); in experiment [5], 10300 nM (active). Moreover, the Potency entry in experiment [2], in experiment [3], in experiment [4] and in experiment [6] was “inactive” in each case.
Take `C=CC(=O)Nc1cccc(Nc2nc(Nc3ccc(N4CCN(C(C)=O)CC4)cc3OC)ncc2C(F)(F)F)c1`: the Potency was 2900 nM (active) in experiment [1] and 2990 nM (active) in experiment [5]. Also, the Potency result in experiment [2], in experiment [3], in experiment [4] and in experiment [6] was “inactive” throughout.
For `C[C@@H]1CC[C@]2(C(=O)OC3OC(CO)C(O)C(O)C3O)CC[C@]3(C)C(=CCC4[C@@]5(C)CC[C@H](O)[C@](C)(C(=O)O)C5CC[C@]43C)C2[C@]1(C)O` (stereo partly specified), the Potency result in experiment [1], in experiment [2], in experiment [3], in experiment [4], in experiment [5] and in experiment [6] was “inactive” throughout.
As for `C[C@H](CCC(=O)O)[C@H]1CC[C@H]2[C@@H]3C[C@H](O)[C@@H]4C[C@H](O)CC[C@]4(C)[C@H]3CC[C@]12C`, the Potency entry in experiment [1], in experiment [2], in experiment [3], in experiment [4], in experiment [5] and in experiment [6] was “inactive” each time.
Take `CC[C@@H](O)C[C@@H]1C(C)=C[C@@H]2CCCC[C@@H]2[C@@]1(C)C(=O)O`: the Potency result in experiment [1], in experiment [2], in experiment [3], in experiment [4], in experiment [5] and in experiment [6] was “inactive” in each case.
On to `CO[C@H]1/C=C/C=C/C=C/C[C@H](OC(=O)[C@@H](C)NC(=O)C2CCCCC2)[C@H](C)[C@@H](O)/C(C)=C/CCc2cc(O)cc(c2)NC(=O)C1`, for which the Potency in experiment [1] was 242 nM (active); in experiment [5] it was 5610 nM (active). The Potency entry in experiment [2], in experiment [3], in experiment [4] and in experiment [6] was “inactive” throughout.
As to `O=C(c1cc2c(cc1F)OC(c1ccc(F)cc1)(c1ccc(Cl)cc1Cl)O2)N1CCOCC1` (stereo unspecified), in experiment [1], the Potency was 20500 nM (active). In addition, the Potency result in experiment [2], in experiment [3], in experiment [4], in experiment [5] and in experiment [6] was “inactive” in each case.
As to `Cc1cnc(NC(=O)Nc2cc(Br)c(C)cc2OCC2CNCCO2)cn1` (stereo unspecified), the Potency in experiment [1] was 578 nM (active). Further, the Potency result in experiment [2], in experiment [3], in experiment [4], in experiment [5] and in experiment [6] was “inactive” in each case.
Consider `O=C(c1cccc(Cl)c1F)N1CCN(Cc2cccc(Nc3nccs3)n2)CC1`, for which the Potency in experiment [1] was 728 nM (active). The Potency entry in experiment [2], in experiment [3], in experiment [4], in experiment [5] and in experiment [6] was “inactive” each time.
On to `C[C@@H]1C[C@@H]([C@@H](O)C(C)(C)O)O[C@H]2C[C@@]3(C)C(=C12)C[C@H](O)[C@H]1[C@@]2(C)CCC(=O)C(C)(C)C2CC[C@@]13C` (stereo partly specified), for which the Potency result in experiment [1], in experiment [2], in experiment [3], in experiment [4], in experiment [5] and in experiment [6] was “inactive” in each case.
As to `CC1(C)CCC2(C(=O)OC3OC(CO)C(O)C(O)C3O)CCC3(C)C(=CCC4C5(C)CCC(O)C(C)(C(=O)O)C5CCC43C)C2C1O` (stereo unspecified), the Potency entry in experiment [1], in experiment [2], in experiment [3], in experiment [4], in experiment [5] and in experiment [6] was “inactive” each time.
Regarding `C/C=C/C=C/[C@@H]1O[C@](O)([C@H](CC)C(=O)NC/C=C/C=C(\C)[C@@H](OC)[C@@H](C)C2OC(/C=C/C=C/C=C(\C)C(=O)c3c(O)cc[nH]c3=O)[C@H](O)[C@@H]2O)[C@H](O)[C@H](O)C1(C)C` (stereo partly specified), the Potency entry in experiment [1], in experiment [2], in experiment [3], in experiment [4], in experiment [5] and in experiment [6] was “inactive” in each case.
As to `C[C@@H](O)[C@H](NC(=O)c1ccc(C#Cc2ccc(CN3CCOCC3)cc2)cc1)C(=O)NO`, the Potency result in experiment [1], in experiment [2], in experiment [3], in experiment [4], in experiment [5] and in experiment [6] was “inactive” throughout.
As for `CC1=C(C)C(=O)OC(C(C)C2CCC3C4CC=C5CC(OC6OC(COC7OC(CO)C(O)C(O)C7O)C(O)C(O)C6O)CC(O)C5(C)C4CCC23C)C1` (stereo unspecified), the Potency entry in experiment [1], in experiment [2], in experiment [3], in experiment [4], in experiment [5] and in experiment [6] was “inactive” throughout.
Take `CC1OC(OCC2OC(OC3CCC4(C)C(CCC5(C)C4CC=C4C6CC(C)(C)CCC6(C(=O)OC6OC(CO)C(O)C(O)C6O)CCC45C)C3(C)CO)C(O)C(O)C2O)C(O)C(O)C1O` (stereo unspecified): in experiment [1], the activity change, negative = cell killing is -0.623% [at 9.23 µM]. In addition, the Potency entry in experiment [2] and in experiment [3] was “inactive” throughout. In experiment [4], the activity change, negative = inhibition was -1.2% [at 11.6 µM]. For the same compound, the activity change, negative = thiol reactive in experiment [5] is 188% [at 11.5 µM]. For the same compound, the activity, negative = inhibition in experiment [6] was 0% [at 11.6 µM].
On to `O=C(O)[C@H](Cc1ccc(Nc2nccc3ccncc23)cc1)NC1=C(Br)C(=O)C12CCCCC2`, for which the Potency result in experiment [1], in experiment [2], in experiment [3], in experiment [4], in experiment [5] and in experiment [6] was “inactive” throughout.
